Data reported in PubChem BioAssay AID1159580 (chemical genetic matrix, 2015).
Several values for one entry are separate records, joined by “and”; a condition that tells them apart may be missing. Identical values can stand only once. Out of some 5,500 compounds screened, about 2,000 (36%) were called active. About 18% were inconclusive and are not listed. Cut-off read from the data, not from the text of the source: active = normalized growth mostly below about 0.91 (no sharp cut-off); inconclusive = no clear call, values can overlap the other calls; inactive = mostly above about 0.92. The list shows a part of the results.

Assay: chemical genetic growth profiling, strain panel (AID 1159580);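 note: tested at 20 µM; growth read once vehicle control cultures reached saturation at 30 °C; 1 = growth at the plate median or of vehicle wells; lower values mean less growth of the strain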
Conditions: S. cerevisiae deletion strains, growth OD

Measured: normalized growth

O=C1CCCN1CC#CCN1CCCC1
inactive: locus YAL013W, strain DEP1, hits give low values 1.02 and 1.01 | locus YAL021C, strain ccr4, hits give low values 1.01 | locus YAL026C, strain drs2, hits give low values 1.03 | locus YAL030W, strain snc1, hits give low values 1.02 | locus YAL040C, strain CLN3, hits give low values 1.01 | locus YBL061C, strain skt5, hits give low values 1.02 | locus YBR009C, strain hhf1, hits give low values 1.01 | locus YBR021W, strain FUR4, hits give low values 0.985 and 1.01 | locus YBR023C, strain chs3, hits give low values 1.02 | locus YBR171W, strain sec66, hits give low values 1.02 | locus YBR229C, strain ROT2, hits give low values 1 and 1.01 | locus YBR231C, strain swc5, hits give low values 1.03 | locus YBR279W, strain paf1, hits give low values 1.01 | locus YCL011C, strain gbp2, hits give low values 1.02 | locus YCL016C, strain dcc1, hits give low values 1.02 | locus YCL029C, strain bik1, hits give low values 1.01 and 1.02 | locus YCL061C, strain MRC1 (second series), hits give low values 1 | locus YCL069W, strain vba3, hits give low values 1.02 | locus YCR088W, strain abp1, hits give low values 1.03 | locus YDL005C, strain med2, hits give low values 1.03 | locus YDL035C, strain GPR1, hits give low values 1 and 1.03 | locus YDL040C, strain nat1, hits give low values 1.01 | locus YDL074C, strain BRE1, hits give low values 0.994 and 1.02 | locus YDL101C, strain DUN1, hits give low values 0.997 and 1.01 | locus YDL134C, strain PPH21, hits give low values 1.01 | locus YDL185W, strain tfp1, hits give low values 1.03 and 1.01 | locus YDL192W, strain arf1, hits give low values 1.01 and 1.02 | locus YDR001C, strain nth1, hits give low values 1.02 | locus YDR069C, strain doa4, hits give low values 1.03 | locus YDR101C, strain arx1, hits give low values 0.979 and 1.01 | locus YDR137W, strain rgp1, hits give low values 1.03 | locus YDR150W, strain NUM1, hits give low values 1.01 and 1 and 1.02 | locus YDR159W, strain sac3, hits give low values 0.999 | locus YDR162C, strain NBP2, hits give low values 1.02 and 1.01 | locus YDR195W, strain ref2 1.02 | locus YDR297W, strain sur2, hits give low values 1.02 | locus YDR318W, strain mcm21, hits give low values 1.01 and 1.02 | locus YDR334W, strain swr1, hits give low values 1.02 | locus YDR335W, strain msn5, hits give low values 1.02 | locus YDR363W, strain ESC2, hits give low values 1.01 | locus YDR388W, hits give low values 1.01 | locus YDR392W, strain spt3, hits give low values 1.01 | locus YDR502C, strain sam2, hits give low values 1.02 and 1.01 | locus YEL003W, strain gim4, hits give low values 1.02 | locus YEL037C, strain rad23, hits give low values 1.02 | locus YEL061C, strain CIN8 (second series), hits give low values 1.02 | locus YEL061C, strain CIN8, hits give low values 1 | locus YER002W, strain NOP16, hits give low values 0.985 | locus YER015W, strain faa2, hits give low values 1.02 | locus YER016W, strain bim1, hits give low values 1.01 | locus YER110C, hits give low values 1.02 | locus YER111C, strain swi4, hits give low values 1.03 | locus YER155C, strain BEM2 (second series), hits give low values 1.03 | locus YER155C, strain BEM2, hits give low values 0.994 and 1.01 | locus YER167W, strain BCK2, hits give low values 1 and 1.02 | locus YFR010W, strain ubp6, hits give low values 1.03 | locus YGL078C, strain dbp3, hits give low values 1.02 and 0.999 | locus YGL086W, strain mad1, hits give low values 0.999 and 1.03 | locus YGL167C, strain pmr1, hits give low values 1.01 | locus YGL173C, strain kem1, hits give low values 1.01 | locus YGL227W, strain vid30, hits give low values 1.02 | locus YGL240W, strain doc1, hits give low values 1.02 | locus YGL248W, strain PDE1, hits give low values 1.02 and 1.01 | locus YGL253W, strain hxk2, hits give low values 1.02 | locus YGR078C, strain PAC10, hits give low values 1 and 0.996 and 1.01 | locus YGR135W, strain pre9, hits give low values 1.04 and 0.991 | locus YGR229C, strain SMI1, hits give low values 1 | locus YGR252W, strain gcn5, hits give low values 1.1 and 1.03 | locus YHR013C, strain ard1, hits give low values 1.04 | locus YHR027C, strain rpn1, hits give low values 1.02 | locus YHR030C, strain SLT2, hits give low values 1.01 and 1.02 | locus YHR079C, strain IRE1 (second series), hits give low values 1.01 and 1.02 | locus YHR079C, strain IRE1, hits give low values 1.02 | locus YHR094C, strain hxt1, hits give low values 1.01 | locus YHR129C, strain ARP1, hits give low values 1 | locus YHR142W, strain chs7, hits give low values 1.05 | locus YHR200W, strain rpn10, hits give low values 1.01 and 1.02 | locus YIL066C, strain RNR3, hits give low values 1.02 and 1.03 | locus YIL073C, strain SPO22, hits give low values 1.06 and 1.1 | locus YIL125W, strain kgd1, hits give low values 1 and 1.01 | locus YIR030C, strain dcg1, hits give low values 1.01 and 1.02 | locus YJL092W, strain hpr5, hits give low values 1.01 | locus YJL095W, strain BCK1 (second series), hits give low values 1.02 | locus YJL095W, strain BCK1, hits give low values 1 and 1.03 and 0.996 | locus YJL115W, strain asf1, hits give low values 1.04 | locus YJL129C, strain trk1, hits give low values 1.04 | locus YJL134W, strain LCB3, hits give low values 1.01 | locus YJL154C, strain vps35, hits give low values 1.01 | locus YJL164C, strain tpk1, hits give low values 1.02 | locus YJL166W, strain qcr8, hits give low values 1.02 | locus YJL168C, strain set2, hits give low values 1 and 1.02 | locus YJL187C, strain SWE1 (second series), hits give low values 0.999 and 1 | locus YJL187C, strain SWE1, hits give low values 1.02 | locus YJR043C, strain POL32, hits give low values 1 and 1.02 | locus YJR066W, strain TOR1, hits give low values 0.971
